Each structure is given as a SMILES string.

The test system of this experiment is LEGO organoid PTCC (PTEN-/-; TP53-/-; CDKN2A-/-; CDKN2B-/-). Description: bioluminescence (viable cell) signal fold change after vs before treatment, normalised to DMSO (ratio); higher = more tumour cell growth / less inhibition. Conditions: 10 µM; treatment time 6 days. The protocol:
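Luc2-labelled iPSC-derived glioblastoma-like organoids (LEGOs, genotypes PT = PTEN-/-;TP53-/-, PTCC = plus CDKN2A/B-/-, PTN = plus NF1-/-) were treated with 10 uM drug for 6 days (applied every other day) at 37 C. Bioluminescence imaging was done before treatment and 2 days after the last dose. BLI signals were normalised to the DMSO control on the same day and then to the pre-treatment signal (N=3).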
Consider `C[C@H]1COc2c(N3CCN(C)CC3)c(F)cc3c(=O)c(C(=O)O)cn1c23` [Levofloxacin], for which the bioluminescence turned out to be 0.587.
Consider `Nc1nc(NC2CC2)c2ncn([C@H]3C=C[C@@H](CO)C3)c2n1.Nc1nc(NC2CC2)c2ncn([C@H]3C=C[C@@H](CO)C3)c2n1.O=S(=O)(O)O` [Abacavir sulfate], for which the bioluminescence turned out to be 1.28.
As for `CO[C@H]1C[C@@H]2CC[C@@H](C)[C@@](O)(O2)C(=O)C(=O)N2CCCC[C@H]2C(=O)O[C@H]([C@H](C)C[C@@H]2CC[C@@H](OC(=O)C(C)(CO)CO)[C@H](OC)C2)CC(=O)[C@H](C)/C=C(\C)[C@@H](O)[C@@H](OC)C(=O)[C@H](C)C[C@H](C)/C=C/C=C/C=C/1C` [Temsirolimus], the bioluminescence amounted to 0.978.
Consider `CCc1cc2c(cc1N1CCC(N3CCOCC3)CC1)C(C)(C)c1[nH]c3cc(C#N)ccc3c1C2=O` [Alectinib], for which the bioluminescence is 2.57.
The same measure for `NC(=O)N1c2ccccc2CC(=O)c2ccccc21` [Oxcarbazepine]: 0.951; for `CNCC[C@@H](Oc1ccccc1C)c1ccccc1.Cl` [Atomoxetine hydrochloride]: 1.04; for `O=c1[nH]cnc2c1ncn2[C@H]1CC[C@@H](CO)O1` [Didanosine]: 4.18.
With `S=c1nc[nH]c2nc[nH]c12` [Mercaptopurine], the bioluminescence amounted to 1.6.
The same measure for `CCN(CC)C(=O)[C@@]1(c2ccccc2)C[C@H]1CN.Cl` [Milnacipran ((1S-cis) hydrochloride)]: 2.09.
`CC(C)Nc1cccnc1N1CCN(C(=O)c2cc3cc(NS(C)(=O)=O)ccc3[nH]2)CC1.CS(=O)(=O)O` [Delavirdine mesylate]: the bioluminescence came to 0.912.
On to `C/C(O)=C(\C#N)C(=O)Nc1ccc(C(F)(F)F)cc1` [Teriflunomide], for which the bioluminescence was determined as 0.469.
On to `Nc1ncnc2c1ncn2[C@@H]1O[C@H](CO)[C@@H](O)[C@H]1O` [Adenosine], for which the bioluminescence worked out at 0.746.
As for `CC1(C)O[C@@H]2[C@@H](CO[C@@]3(COS(N)(=O)=O)OC(C)(C)O[C@@H]23)O1` [Topiramate], the bioluminescence was 1.62.
Turning to `CCn1c(=O)c2c(nc(/C=C/c3ccc(OC)c(OC)c3)n2C)n(CC)c1=O` [Istradefylline], the bioluminescence turned out to be 3.38.
The same measure for `CN(C)C(=N)NC(=N)N` [Metformin]: 1.89; for `FC(F)(F)C(Cl)Br` (stereo not drawn) [Anestan]: 0.664; for `CC(=O)c1c(C)c2cnc(Nc3ccc(N4CCNCC4)cn3)nc2n(C2CCCC2)c1=O.O=S(=O)(O)CCO` [Palbociclib Isethionate]: 2.84.
As to `CNCCCC1c2ccccc2C=Cc2ccccc21.Cl` [Protriptyline hydrochloride], the bioluminescence was 0.571.
`C[C@H](Cn1cnc2c(N)ncnc21)OCP(=O)(O)O` [Tenofovir]: the bioluminescence was determined as 3.69.
Regarding `CO/N=C(\C(=O)N[C@@H]1C(=O)N2C(C(=O)[O-])=C(COC(C)=O)CS[C@H]12)c1csc(N)n1.[Na+]` [Cefotaxime sodium], the bioluminescence stood at 1.45.
For `O=C(CCCN1CC=C(n2c(=O)[nH]c3ccccc32)CC1)c1ccc(F)cc1` [Droperidol], the bioluminescence was determined as 0.69.
The figure for `NC(=O)N1c2ccccc2C=Cc2ccccc21` [Carbamazepine] is 0.95; for `CS(=O)(=O)CCNCc1ccc(-c2ccc3ncnc(Nc4ccc(OCc5cccc(F)c5)c(Cl)c4)c3c2)o1` [Lapatinib] it is 0.878.
The figure for `CCc1nn(CCCN2CCN(c3cccc(Cl)c3)CC2)c(=O)n1CCOc1ccccc1.Cl` [Nefazodone hydrochloride] is 1.12.
In the case of `CC(CN(C)C)CN1c2ccccc2CCc2ccccc21.O=C(O)/C=C\C(=O)O` (stereo not drawn) [Trimipramine maleate], the bioluminescence came to 0.61.
As for `COc1ccc(Cl)cc1C(=O)NCCc1ccc(S(=O)(=O)NC(=O)NC2CCCCC2)cc1` [Glyburide], the bioluminescence turned out to be 1.51.
On to `N[C@H]1CONC1=O` [L-Cycloserine], for which the bioluminescence stood at 1.26.
The same measure for `C=CC(=O)Nc1cc(Nc2nccc(-c3cn(C)c4ccccc34)n2)c(OC)cc1N(C)CCN(C)C` [Osimertinib]: 0.0861; for `Cc1oncc1C(=O)Nc1ccc(C(F)(F)F)cc1` [Leflunomide]: 1.3; for `OCCN1CCN(CCCN2c3ccccc3Sc3ccc(Cl)cc32)CC1` [Perphenazine]: 0.615.
Consider `CN(C)CCC[C@@]1(c2ccc(F)cc2)OCc2cc(C#N)ccc21.O=C(O)C(=O)O` [Escitalopram Oxalate], for which the bioluminescence was 0.773.
For `CN(Cc1cnc2nc(N)nc(N)c2n1)c1ccc(C(=O)N[C@@H](CCC(=O)O)C(=O)O)cc1` [Methotrexate], the bioluminescence is 1.34.
The figure for `O=NN(CCCl)C(=O)NC1CCCCC1` [Lomustine] is 1.17.
As to `COCCOC(=O)C1=C(C)NC(C)=C(C(=O)OC(C)C)C1c1cccc([N+](=O)[O-])c1` (stereo not drawn) [Nimodipine], the bioluminescence came out at 1.61.
On to `O.O.O.O.[Li][O]C(=O)CC(O)(CC(=O)[O][Li])C(=O)[O][Li]` [Lithium citrate tetrahydrate], for which the bioluminescence was 0.787.
`CO/N=C(\C(=O)N[C@@H]1C(=O)N2C(C(=O)[O-])=C(C[N+]3(C)CCCC3)CS[C@H]12)c1csc(N)n1.Cl.Cl.O` [Cefepime Dihydrochloride Monohydrate]: the bioluminescence came out at 0.833.
As to `Cc1cccc(C)c1OCC(=O)N[C@@H](Cc1ccccc1)[C@@H](O)C[C@H](Cc1ccccc1)NC(=O)[C@H](C(C)C)N1CCCNC1=O` [Lopinavir], the bioluminescence turned out to be 0.969.
The figure for `C#Cc1cccc(Nc2ncnc3cc(OCCOC)c(OCCOC)cc23)c1.Cl` [Erlotinib hydrochloride] is 1.66.

Values taken from the supplement of paper PMC10811239.
